From PubChem
APE1 inh: inhibitors of human APE1 endonuclease; Potency, µM (doses to about 65.8 µM), inactives show top-dose activity change, negative = inhibition, most hits filed as inhibitors; AID 2517; recombinant APE1, TAMRA/BHQ-2 abasic DNA cleavage fluorescence; P27695; 350,000 compounds, 0.35% hits;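 further: potency means the concentration at half of the fitted maximal effect; plate controls were vehicle for no effect and reference inhibitor for full effect; nearly all actives have a fitted effect of over 55% in size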
Target sequence (P27695 whole entry, looked up): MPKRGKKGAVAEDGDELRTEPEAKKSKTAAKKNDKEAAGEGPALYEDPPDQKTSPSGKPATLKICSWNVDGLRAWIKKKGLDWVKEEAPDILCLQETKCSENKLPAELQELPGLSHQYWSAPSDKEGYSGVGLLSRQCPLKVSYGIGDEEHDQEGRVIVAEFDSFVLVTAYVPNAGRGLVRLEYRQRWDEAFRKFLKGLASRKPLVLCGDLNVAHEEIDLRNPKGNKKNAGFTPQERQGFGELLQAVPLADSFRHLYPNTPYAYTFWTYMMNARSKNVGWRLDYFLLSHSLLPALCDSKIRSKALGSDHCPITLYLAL
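APE1 at 0.75 nM preincubated 15 min at room temperature with compound. Reaction then started with 50 nM double-stranded THF-abasic substrate labelled with TAMRA/BHQ-2, and 525/598 nm fluorescence read kinetically. Activity taken as third-minus-first read difference, normalized to DMSO and NSC13755 controls.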
BLM inh: blocks DNA unwinding by human BLM helicase; P54132; recombinant BLM DNA unwinding, fluorescence dequenching; Potency, µM (titrated, usually from 56.1 µM), inactives show top-dose activity change, negative = inhibition, most hits filed as inhibitors; 350,000 compounds, 0.2% hits; AID 2528;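 further: potency means the concentration at half of the fitted maximal effect; plate controls were vehicle for no effect and no enzyme for full effect; nearly all actives have a fitted effect of over 35% in size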
WRN inhibitor: blocks human WRN helicase | Q14191 | WRN helicase unwinding, fluorescent forked duplex, kinetic | Potency, µM (series often up to 114 µM), without a hit: at the top dose activity change, negative = inhibition, hits mostly inhibitors | 360,000 compounds, 0.46% hits; further: potency means the concentration at half of the fitted maximal effect; nearly all actives have a fitted effect of over 55% in size
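Kinetic fluorescence helicase assay: unwinding of a quenched forked DNA duplex (100 nM final) with 2 mM ATP final raises red fluorescence (525/598 nm). Compounds sat 15 min at room temperature with 20 nM WRN beforehand.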
RECQ1 helicase: RECQ1 (human) helicase inhibition; P46063; RECQ1 DNA unwinding, red fluorescence kinetic read; Potency, µM (titrated, usually from 57.3 µM), for inactives: top-dose activity, negative = inhibition, most hits filed as inhibitors; 240,000 compounds, 0.54% hits; AID 2549;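 further: potency means the concentration at half of the fitted maximal effect; plate controls were vehicle for no effect and no enzyme for full effect; nearly all actives have a fitted effect of over 30% in size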
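50 nM RECQ1T1 preincubated 15 min with compound in Tris pH 8.0 buffer with MgCl2, DTT, Tween-20 and 2.5 ug/ml poly(dI-dC); started with 200 nM TAMRA/BHQ-2 forked duplex and 2 mM ATP. Unwinding read as fluorescence (525/598 nm), two reads 2 h apart.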
FEN1 inhibitor: human FEN1 inhibition; Potency, µM (highest dose often 114 µM), without a hit: top-dose activity change, negative = inhibition, usual class: inhibitors; Recombinant FEN1 flap cleavage, fluorescence, 15 min; 390,000 compounds, 0.35% hits; further: potency means the concentration at half of the fitted maximal effect; nearly all actives have a fitted effect of over 65% in size
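FEN1 at 10 nM preincubated with compounds 15 min at room temperature, then flap DNA substrate added at 50 nM final. Signal read at 0 and 15 min; concentration-response fitted with four-parameter Hill equation.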
PI5P4Ka inh: inhibitors of human PI5P4K alpha. 330,000 compounds, 1.2% hits. max response, %. P48426. PI5P4Kalpha enzyme, ADP-Glo luminescence, 60 min; stronger effect = lower value; active means max response of -50% or lower; inconclusive means between -30% and -50%; inactive means -30% or higher; further: value at the top dose of about 77 µM
Target sequence (P48426 whole entry, looked up): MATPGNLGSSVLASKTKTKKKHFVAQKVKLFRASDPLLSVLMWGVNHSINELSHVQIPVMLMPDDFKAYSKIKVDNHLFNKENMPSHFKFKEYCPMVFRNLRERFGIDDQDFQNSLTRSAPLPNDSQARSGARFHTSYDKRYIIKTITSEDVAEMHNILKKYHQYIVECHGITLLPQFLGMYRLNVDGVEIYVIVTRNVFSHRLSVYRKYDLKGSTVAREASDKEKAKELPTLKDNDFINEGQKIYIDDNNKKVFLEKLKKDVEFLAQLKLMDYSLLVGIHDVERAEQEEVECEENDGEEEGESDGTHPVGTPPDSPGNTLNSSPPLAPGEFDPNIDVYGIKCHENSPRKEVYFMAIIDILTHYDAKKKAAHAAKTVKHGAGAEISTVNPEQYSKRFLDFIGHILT
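Enzyme plus substrate dispensed, test compounds pinned in, then ATP (5 microM final) added. After 60 min at RT, ADP-Glo reagent 1 for 45 min and reagent 2 for 30 min preceded luminescence imaging.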
Active calls of the source: *; i = inactive; ? = inconclusive; . = no result shown; ! = not active in a repeat; [ ] = remark or other dose. Hits are enriched below; roughly 1.5% of the tested compounds scored in any of these assays. Unless noted, the call rests on the fitted dose curve; in most records, active means well fitted curve in the direction sought with a large enough effect; inconclusive means small, poorly fitted or top-dose-only effect, or another doubt; inactive means no such curve, though single readings can be large; an effect the other way counts as inactive or inconclusive. Unless noted, on the % scale 0 is the no-effect control and ±100 the full control effect.

SMILES | APE1 inh | BLM inh | WRN inhibitor | RECQ1 helicase | FEN1 inhibitor | PI5P4Ka inh
CN1CCN(C(c2ccc(Cl)cc2)c2cc(Cl)c3cccnc3c2O)CC1 (configuration not stated) | 32% | -3% | -15% | . | ? | -62*
COC(=O)c1ccc(C(=O)OC)c(NC(=O)CSc2n[nH]c(N)n2)c1 | -4% | . | 7% | . | 12% | -17
CCc1ccc2nc(N3C(=O)C(O)=C(C(=O)c4ccco4)C3c3cccs3)sc2c1 (configuration not stated) | -7% | -18% | 16% | -5% | -6% | -59*
COc1ccc(SN=C2C(C)=CC(=O)C=C2C)cc1 | -5% | -2% | -17% | i | -13% | -9
Cc1ccc(C(=O)c2cn(Cc3cccc(Cl)c3)c3nc(C)ccc3c2=O)cc1 | . | -7% | . | . | -15% | .
Nc1ccc(-c2cc3ccccc3[nH]2)cc1 | . | . | . | . | -16% | .
N.N.O=C(O)C1(C(=O)O)CCC1.[Pt] | 6.3µM* | 0% | . | -29% | . | .
CC(=O)c1ccc(NC(=O)C2CCN(S(=O)(=O)c3ccc4[nH]c5c(c4c3)CCCCC5)CC2)cc1 | . | -6% | . | . | 10% | .
CCOC(=O)C1=C(O)/C(=C/c2ccc(-c3ccccc3C(=O)O)o2)SC1=Nc1ccc(OC)cc1 | ? | -4% | ? | -27% | ? | -55*
Cc1ccc(-c2no[n+]([O-])c2C#N)cc1 | -5% | . | . | . | . | .
CC(=O)c1cnc(N(C)C)s1 | 9% | -7% | 9% | -2% | 15% | 1
O=c1[nH]c(/C=C\c2ccc(O)c(O)c2)nc(O)c1[N+](=O)[O-] | ? | -2% | ? | . | ? | -80*
COc1cc(/C=C2/C(=N)N3C(c4ccccc4)=CSC3=NC2=O)ccc1OCC(=O)O | 15% | -9% | -5%[11.6 µM] | -1% | ? | -52*
O=C(N/N=C/c1ccc(OC(=O)c2ccccc2)c([N+](=O)[O-])c1)c1ccc(O)cc1 | -4% | 1% | -8% | -15% | -1% | -79*
CC1=C(C(=O)N2CCOCC2)C(c2cccs2)NC(=O)N1 (configuration not stated) | -7% | -2% | 5% | 0% | 6% | 0
CCCCC1=CC2=CC(=O)C(C)(OC(=O)CC)C(=O)C2=CO1 (configuration not stated) | 3% | -2% | -30% | -12% | ? | -65*
O=C1/C(=C/c2ccccc2O)SC(=S)N1Cc1cccnc1 | 1% | -2% | -3% | 6% | 13% | -51*
CCOc1ccccc1/C=C\c1nc(O)c([N+](=O)[O-])c(=O)[nH]1 | 5% | -5% | -22%[57.1 µM] | . | 0% | ?
Cc1ccc(C(=O)C2C(=O)c3ccccc3C2=O)cc1 | -4% | -1% | -6% | 13% | -8% | .
Cc1c(Cn2cnc3c(cnn3C(C)(C)C)c2=O)cccc1C(F)(F)F | -2% | . | . | . | 5% | .
O=C(N/N=C/c1c(O)n(Cc2ccco2)c(=O)[nH]c1=O)c1ccccc1 | -11% | -19% | -18% | -29% | -20% | -67*
CCCCCCC[n+]1ccc(/C=C/c2c[nH]c3ccccc23)c2ccccc21 | . | . | . | . | 25µM* | .
Cc1ccc(OCC(=O)Nc2cc(NC(=O)COc3ccc(C)cc3)cc(C(=O)O)c2)cc1 | 11% | -4% | -2% | . | 18% | 5
CCN(CC)CCN(CC)c1ccc(/C=C/c2ccnc3ccccc23)cc1 | . | . | . | . | -4% | .
Cc1cccc(NC(=O)C(Cc2ccccc2)n2cccc2)c1C (configuration not stated) | . | -3% | . | . | 5% | .
SMILES | APE1 inh | BLM inh | WRN inhibitor | RECQ1 helicase | FEN1 inhibitor | PI5P4Ka inh
CCOc1cc(CNc2ccc3cn[nH]c3c2)ccc1OC | -11% | 2% | -24% | -19% | 35µM* | -16
Cc1cc(C)c2c(=O)n(CC(=O)N3CCC(N4CCCCC4)CC3)sc2n1 | 23% | -4% | 2% | 1% | ? | -81*
Cc1cc2nc(-c3ccco3)c(CC(C)(C)C)n2c(C)c1Br | . | . | -9% | . | . | -20
COc1ccc(CCNC(=O)COc2ccc([N+](=O)[O-])cc2)cc1 | 14% | -6% | 13%[57.1 µM] | i | -1% | -19
Cn1nc(-c2ccc(F)cc2)nc2c(=O)n(C)c(=O)nc1-2 | . | . | . | . | -15% | .
Cc1cc([N+](=O)[O-])nn1CC(=O)Nc1cccc2nonc12 | ? | -22% | -24% | 8% | -9% | -73*
COc1ccc(-c2cc3nc(-c4ccccc4)cc(N4CCC(O)CC4)n3n2)cc1 | ? | -14% | -13% | i | 0% | 63
O=[N+]([O-])c1ccc(C=NNC(=S)NN=Cc2ccc([N+](=O)[O-])cc2)cc1 | . | . | 56µM* | . | ? | ?
CCOc1cc(/C=C2\C(=O)ON=C2c2ccccc2)ccc1OC | 18% | -5% | -31% | . | 2% | -63*
CCOc1cc(/C=C2\C(=O)NN(c3ccccc3)C2=O)cc([N+](=O)[O-])c1O | ? | -11% | ? | -22% | ? | -57*
CCOC(=O)C1=C(C)N(CCO)C(=O)NC1c1ccccc1 (configuration not stated) | 13% | -1% | -3% | 8% | 4% | .
CCOC(=O)c1sc(N2C(=O)C(O)=C(C(=O)c3ccco3)C2c2cccc([N+](=O)[O-])c2)nc1C (configuration not stated) | 21% | -18% | -15% | . | -3% | -68*
N#Cc1c(-c2ccc(Br)cc2)no[n+]1[O-] | 0% | . | . | . | . | .
CCc1ccc(S(=O)(=O)/N=C2\C=C(Nc3cccc(C(=O)O)c3)C(=O)c3ccccc32)cc1 | 37% | 25µM* | ? | . | -25% | -27
O=C1C2=C(NC(=S)NC2c2ccc(Cl)cc2)NC(c2ccc(Cl)cc2)N1c1ccc(Cl)cc1 (configuration not stated) | -10% | -1% | -9% | -11% | -20% | -52*
Cc1cc2oc(=O)cc(CN(C)Cc3ccccc3F)c2cc1Cl | 5% | -7% | -4% | . | 5% | 12
COc1ccc(NC(=O)CN2C(=O)S/C(=C/c3cccn3-c3ccc(C(=O)O)cc3)C2=O)cc1 | 1.7µM* | ? | . | . | . | .
CCOCCn1c(N2CCCN(C)CC2)nc2ccccc21 | . | 2% | . | . | . | .
COc1ccc(S(=O)(=O)NCc2cccs2)cc1 | 13µM* | -30% | -8% | -21% | -5% | .
CC(C)C[C@H](NC(=O)[C@H](CCCCN)NC(=O)[C@H](CCCNC(=N)N)NC(=O)[C@H](C)NC(=O)[C@H](CO)NC(=O)[C@H](CCCCN)NC(=O)[C@H](CCCNC(=N)N)NC(=O)[C@H](C)NC(=O)CNC(=O)[C@@H](NC(=O)[C@H](Cc1ccccc1)NC(=O)CNC(=O)CNC(=O)[C@@H](N)Cc1ccccc1)[C@@H](C)O)C(=O)N[C@@H](C)C(=O)N[C@@H](CC(N)=O)C(=O)N[C@@H](CCC(N)=O)C(=O)O | 2% | 32% | . | 8% | . | .
COCCNC(=O)/C(C#N)=C/c1cc(Br)c(O)c(OC)c1 | 1% | -2% | -17% | -4% | -5% | ?
N#C/C(=C/c1cn(Cc2ccc(F)cc2)c2ccccc12)C(=O)Nc1cccc(Cl)c1 | . | -8% | . | . | 89µM* | .
CC(=O)C1=C(O)C(=O)N(c2ccccn2)C1c1ccccc1[N+](=O)[O-] (configuration not stated) | 56% | 2% | 71µM* | . | 3% | ?
O=c1c2ccccc2sc2c(CO)ccc(NCCN3CCCCC3)c12 | . | . | -6%[11.6 µM] | . | 40µM* | 14
CCn1cc(C(=O)NCCCOC)c(=O)c2cc(S(=O)(=O)N3CCc4ccccc4C3)ccc21 | . | -3% | . | . | 3% | .
